Most compounds without a hit are left out; they make up all but 3.8% or so of the library.
Gli-Sufu antag = blocks Gli-Sufu signaling in a luciferase reporter; Sufu-KO-LIGHT fibroblasts, Gli luciferase reporter luminescence; 0.74% of 340,000 active; inhibition, % at 5 µM; AID 588413;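 active = inhibition above about 55%, limit read from the data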;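 also: 0% = DMSO-treated cells and 100% = wells with medium but no cells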
Mdm2-MdmX inh = inhibitors of human Mdm2/MdmX interaction; O15151+Q00987; SaOS-2 split-luciferase Mdm2/MdmX complementation, luminescence; inhibition, % at 8 µM; 3% of 330,000 active;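 active = inhibition of at least 50% at 8 µM in the primary screen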
Target sequence (O15151 whole entry, looked up): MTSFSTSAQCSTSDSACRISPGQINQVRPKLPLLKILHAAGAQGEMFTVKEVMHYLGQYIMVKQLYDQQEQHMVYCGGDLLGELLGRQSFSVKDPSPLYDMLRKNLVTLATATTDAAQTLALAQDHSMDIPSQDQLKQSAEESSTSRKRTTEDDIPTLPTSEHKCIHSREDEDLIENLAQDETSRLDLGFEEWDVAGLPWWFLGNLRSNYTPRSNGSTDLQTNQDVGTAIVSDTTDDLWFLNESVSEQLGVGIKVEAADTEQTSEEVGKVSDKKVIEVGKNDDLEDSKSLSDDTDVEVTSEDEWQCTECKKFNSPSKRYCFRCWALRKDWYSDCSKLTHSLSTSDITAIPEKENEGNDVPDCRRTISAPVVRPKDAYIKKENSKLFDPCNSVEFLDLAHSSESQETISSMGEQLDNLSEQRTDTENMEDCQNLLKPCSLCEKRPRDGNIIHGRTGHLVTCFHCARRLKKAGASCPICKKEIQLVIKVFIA
Target sequence (Q00987 whole entry, looked up): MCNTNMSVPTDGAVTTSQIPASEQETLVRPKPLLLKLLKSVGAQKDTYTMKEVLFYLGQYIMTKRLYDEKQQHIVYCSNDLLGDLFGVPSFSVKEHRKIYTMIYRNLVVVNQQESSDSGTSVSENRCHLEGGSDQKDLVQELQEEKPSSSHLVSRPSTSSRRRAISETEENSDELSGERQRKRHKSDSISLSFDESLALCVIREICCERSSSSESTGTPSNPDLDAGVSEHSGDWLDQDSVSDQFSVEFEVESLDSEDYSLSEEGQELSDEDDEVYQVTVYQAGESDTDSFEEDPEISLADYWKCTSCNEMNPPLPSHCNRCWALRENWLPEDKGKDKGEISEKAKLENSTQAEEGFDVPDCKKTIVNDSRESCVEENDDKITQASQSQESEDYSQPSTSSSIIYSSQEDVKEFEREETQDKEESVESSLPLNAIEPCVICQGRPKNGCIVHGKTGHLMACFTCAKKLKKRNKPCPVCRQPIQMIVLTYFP
697 NFkB inh = inhibitors of the PMA/ionomycin-induced NF-kB reporter in 697 B cells. inhibition, % at 4 µM. 0.33% of 330,000 active. 697 B-cell NF-kB luciferase reporter, 16 h; in the data active = inhibition above about 35%
Shn3 3UTR inh = reduces Shn3 3'UTR luciferase signal in osteoblasts; Clone20 osteoblast Shn3 3'UTR firefly luciferase, 24 h; inhibition, % at 12.5 µM; 0.52% of 360,000 active;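 active = mean inhibition of at least 75% with every replicate also reaching 75%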;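 also: 0% = median of neutral control wells and 100% = pilot-screen positive control compound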
Jurkat NFkB inh = inhibitors of the PMA/ionomycin-induced NF-kB reporter in Jurkat cells. 0.53% of 330,000 active. PMA/ionomycin-induced NF-kB luciferase reporter, luminescence. inhibition, % at 4 µM; in the data active = inhibition above about 50%
697 NFkB conf = lowers PMA/ionomycin-induced NF-kB signal in 697 B cells; shares compounds with 697 NFkB inh; 697 B-cell NF-kB luciferase, 16 h; inhibition, % at 4 µM; 35% of 2,000 active; in the data active = inhibition mostly above about 28%, no sharp cut-off; inactive = mostly below about 22%
Mdm2-MdmX conf = human Mdm2/MdmX binding inhibition, confirmed; AID 489028; luminescent assay; inhibition, % at 8 µM; shares compounds with Mdm2-MdmX inh; 55% of 10,000 active; in the data active = inhibition above about 40%
Full FLuc ctr = counter-screen for Mdm2/MdmX inhibitors: full-length luciferase. shares compounds with Mdm2-MdmX inh. SaOS-2 full-length luciferase counterscreen, luminescence. inhibition, % at 8 µM. 77% of 6,200 active;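 active = mean inhibition at 8 µM reaching about 37%, which flags the compound as non-specific, limit read from the data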;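 also: p53-null SaOS-2 cells with luciferase driven by a doxycycline-inducible promoter; compound on cells about two nights before reading with doxycycline added after day one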
Gli-Sufu confirm = Gli-SUFU antagonism confirmation, single concentration; inhibition, % at 5 µM; 40% of 2,500 active; shares compounds with Gli-Sufu antag; Sufu-KO-LIGHT cells, Gli luciferase reporter, luminescence;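 active = mean inhibition at 5 µM reaching about 45%, limit read from the data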;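 also: plate controls were DMSO-treated cells for no effect and wells lacking cells for full effect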
SufuKO cytotox = cytotoxicity counter-screen for Gli-SUFU antagonists; 32% of 2,500 active; AID 651994; cytotoxicity, % at 5 µM; shares compounds with Gli-Sufu antag; Sufu-KO-LIGHT cells cytotoxicity, ATP luminescence;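 active = mean cytotoxicity at 5 µM above about 25%, limit read from the data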;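 also: cells exposed to compound overnight for roughly 16 to 18 hours; plate controls were DMSO wells with cells for no effect and medium without cells for full effect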
Wnt3a cs = counter-screen for Gli-SUFU antagonists: Wnt3a reporter inhibition; inhibition, % at 6.25 µM; 20% of 2,500 active; shares compounds with Gli-Sufu antag; Wnt-LIGHT cells, Wnt3a-driven luciferase reporter, luminescence;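 active = mean inhibition above about 25%, limit read from the data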
An asterisk follows results filed as active.

For O=Cc1cccn1Cc1ccccc1[N+](=O)[O-] the results were Gli-Sufu antag -6, Mdm2-MdmX inh 23, 697 NFkB inh -3, Shn3 3UTR inh 8 and Jurkat NFkB inh -7.
CCOC(=O)c1sc(NC(=O)Nc2ccccc2F)nc1C was read as Gli-Sufu antag 51, Mdm2-MdmX inh 31, 697 NFkB inh -443, Shn3 3UTR inh 29, Jurkat NFkB inh -140, 697 NFkB conf -439, Gli-Sufu confirm 41, SufuKO cytotox 49* and Wnt3a cs 85*.
Screening Cc1ccc(NC(=O)c2nc[nH]c2C(=O)NCCCNC(=O)c2[nH]cnc2C(=O)Nc2ccc(C)cc2)cc1 returned Gli-Sufu antag -4, Mdm2-MdmX inh 68*, 697 NFkB inh 36*, Shn3 3UTR inh 16, Jurkat NFkB inh -145, 697 NFkB conf 16 and Mdm2-MdmX conf 32.
Screening O=C(NCc1cccnc1)NC(=O)c1ccc(Cl)cc1 returned Gli-Sufu antag -6, Mdm2-MdmX inh 24, 697 NFkB inh -8, Shn3 3UTR inh 5 and Jurkat NFkB inh 19.
`O=C(Oc1cccc(/C=N/Nc2nc(Nc3ccccc3)nc(N3CCOCC3)n2)c1)c1ccco1` gave Gli-Sufu antag 19, Mdm2-MdmX inh 58*, 697 NFkB inh 43*, Shn3 3UTR inh 9, Jurkat NFkB inh -76, 697 NFkB conf 49*, Mdm2-MdmX conf 49* and Full FLuc ctr 118*.
Screening O=C(CCNC(=O)c1ccc(Br)cc1)NC1CCCc2ccccc21 (centres undefined) returned Gli-Sufu antag -6, Mdm2-MdmX inh 88*, 697 NFkB inh -364, Shn3 3UTR inh 65, Jurkat NFkB inh -51, 697 NFkB conf -327, Mdm2-MdmX conf 89* and Full FLuc ctr 46*.
Screening COc1ccccc1C(=O)NCC(=O)OCC(=O)N(CC(C)C)c1c(N)n(Cc2ccccc2)c(=O)[nH]c1=O returned Gli-Sufu antag -9, Mdm2-MdmX inh -2, 697 NFkB inh -1, Shn3 3UTR inh -10 and Jurkat NFkB inh -1.
`CCCOc1ccc(/C=N/Nc2ccccc2[N+](=O)[O-])c(O)c1` gave Gli-Sufu antag 30, Mdm2-MdmX inh 45, 697 NFkB inh -284, Shn3 3UTR inh -12, Jurkat NFkB inh -62 and 697 NFkB conf -48.
For COc1ccccc1OCC(=O)Nc1nc2c(s1)CCCC2 the results were Gli-Sufu antag -29, Mdm2-MdmX inh 51*, 697 NFkB inh -276, Shn3 3UTR inh -23, Jurkat NFkB inh -41, 697 NFkB conf -162, Mdm2-MdmX conf 59* and Full FLuc ctr 83*.
Screening O=C(Nc1ccc(NC(=O)c2cc3ccccc3o2)cc1)c1ccc2c(c1)OCCO2 returned Gli-Sufu antag 52, Mdm2-MdmX inh 10, 697 NFkB inh 72*, Shn3 3UTR inh 23, Jurkat NFkB inh 9, 697 NFkB conf 59*, Gli-Sufu confirm 61*, SufuKO cytotox 2 and Wnt3a cs 88*.
COc1ccc(-c2csc(NC(=S)NC(=O)c3cc4ccccc4o3)n2)cc1Br was read as Gli-Sufu antag 13, Mdm2-MdmX inh -4, 697 NFkB inh -12, Shn3 3UTR inh -25 and Jurkat NFkB inh -1.
`COCCNc1nc(Oc2ccc(CC(=O)OC)cc2)c2sc(-c3ccccc3)cc2n1` gave Shn3 3UTR inh 43.
`Cn1c(=N)n(CC(=O)c2ccc(Cl)c(Cl)c2)c2ccccc21` gave Gli-Sufu antag 9, Mdm2-MdmX inh 78*, 697 NFkB inh -439, Shn3 3UTR inh 27, Jurkat NFkB inh -77, 697 NFkB conf -414, Mdm2-MdmX conf 73* and Full FLuc ctr 145*.
O=C(/C=C/Sc1ccccc1)c1ccccc1 was read as Gli-Sufu antag -24, Mdm2-MdmX inh 52*, 697 NFkB inh -295, Shn3 3UTR inh 68, Jurkat NFkB inh 14, 697 NFkB conf -268 and Mdm2-MdmX conf -15.
`COc1ccc(-c2ccc(C(C)=O)cc2)cc1[C@H]1[C@H]2C=CC[C@@H](C)[C@@H]2C(=O)N1Cc1ccccc1` gave Gli-Sufu antag 18, Mdm2-MdmX inh 58*, 697 NFkB inh 48*, Shn3 3UTR inh 33, Jurkat NFkB inh 31, 697 NFkB conf 49* and Mdm2-MdmX conf 11.
For Cc1ccc(-c2nn(C)c(=O)c3ccccc23)cc1S(=O)(=O)N1CCOCC1 the results were Gli-Sufu antag 51, Mdm2-MdmX inh 16, 697 NFkB inh 14, Shn3 3UTR inh -1, Jurkat NFkB inh 13, Gli-Sufu confirm 22, SufuKO cytotox 20 and Wnt3a cs 16.
For Cc1ccccc1NC(=S)N(Cc1ccccn1)Cc1ccccc1Cl the results were Gli-Sufu antag 10, Mdm2-MdmX inh 0, 697 NFkB inh 24, Shn3 3UTR inh -7 and Jurkat NFkB inh -17.
For Cc1ccc(S(=O)(=O)N2CCC(C(=O)N[C@@H](C)C(=O)Nc3ccc4c(c3)OCO4)CC2)cc1 the results were Gli-Sufu antag 53, Mdm2-MdmX inh 6, 697 NFkB inh -11, Shn3 3UTR inh -15, Jurkat NFkB inh -14, Gli-Sufu confirm 21, SufuKO cytotox 15 and Wnt3a cs -4.
Cc1cc(C(=O)N/N=C/c2sc(N3CCOCC3)nc2-c2ccccc2)c(C)o1 was read as Gli-Sufu antag 22, Mdm2-MdmX inh 7, 697 NFkB inh 40*, Shn3 3UTR inh -12, Jurkat NFkB inh 19 and 697 NFkB conf 13.
Screening CCc1noc(C)c1C(=O)NNC(=O)c1ccc(N(CC)CC)cc1 returned Gli-Sufu antag -2, Mdm2-MdmX inh 16, 697 NFkB inh 5, Shn3 3UTR inh 7 and Jurkat NFkB inh -2.
O=C1c2ccccc2S(=O)N1c1cccc(F)c1 (centres undefined) was read as Shn3 3UTR inh -6.
For O=C(Nc1cc(SCCO)cc([N+](=O)[O-])c1)c1ccc(Br)o1 the results were Gli-Sufu antag 16, Mdm2-MdmX inh -7, 697 NFkB inh -20, Shn3 3UTR inh 42 and Jurkat NFkB inh -13.

Compound activity: PubChem, several laboratories
